# Reference: PubChem BioAssay (Tox21)
# Inconclusive results are not listed. Unmarked numbers belong to inactive results. The source made the active and inactive calls. Calls come from the whole dose curve; as a rule, active = well fitted activation curve with a large enough effect in the repeat runs; inconclusive = weak or mixed curves; inactive = flat fitted curve, though single readings scatter. Positions of bridges follow the written chain, without caps; N, C: chain ends. Non-standard residues stand in square brackets, D forms with d. Residues, ends and D or L forms follow the SMILES beside them. hArg = N=C(N)NCCCC[C@H](N)C(=O)O; Mpa = O=C(O)CCS
# Assay: A CellTox Green Cytotoxicity Assay to monitor cytotoxicity in HepG2 cells - 40 hour (AID 1224879); note: nearly all actives have a fitted effect of over 40% in size
# Conditions: CellTox Green fluorescence; series mostly up to 76.8 µM; cytotoxicity increase: at the top concentration
# From the text: National Center for Advancing Translational Sciences [NCATS]
# NIH Chemical Genomics Center [NCGC]
# U.S. Environmental Protection Agency [EPA]
# National Institutes of Environmental Health Sciences [NIEHS]
# National Toxicology Program [NTP]
# Cell-based models are critical for drug discovery. Determining the natural cytotoxic effects resulting from test compounds is an essential research activity. A CellTox Green Cytotoxicity Assay to monitor cytotoxicity in real time of continues cell culture during 40 hours of the compound treatment was used to screen Tox21 10K library compounds in HepG2 cells. CellTox Green Cytotoxicity Assay is a nonlytic, homogeneous, biofluorescent method to measure cytotoxicity in cell culture after experimental manipulation. The assay system uses a proprietary asymmetric cyanine dye that is excluded from viable cells but preferentially stains the dead cell's DNA. […] Viable cells produce no appreciable increases in fluorescence. Therefore, the fluorescence signal produced by the binding interaction with dead cell DNA is proportional to cytotoxicity.
# The mixture of HepG2 cell suspension and reagents were dispensed at 600cells/6 ul/well in 1536-well tissue culture treated black solid bottom plates using a Multidrop dispenser. After the assay plates were incubated at a 37 C/5% CO2 incubator for 5 hours, 23 nL of compounds dissolved in DMSO, positive and negative controls was transferred to the assay plate by a pintool work station. The plates were incubated at 37 C for 40 hours. The fluorescence intensity were measured at 0h, 8h, 16h, 24h, 32h and 40h time points using ViewLux plate reader during compound treatment.
# % is set by controls: 0 for no effect and ±100 for the full control effect; potency is the fitted concentration of half-maximal effect.
SMILES,cytotoxicity increase,Potency
CC(S)C(C)S (stereo not given),-6.51%,–
CC(O)COC(C)(C)C (stereo not given),6.9%,–
O=C(O)CCCCCC(=O)O,-0.829%,–
OC1(c2ccc(Cl)cc2)CCNCC1,-9.57% [at 35.3 µM],–
O=Cc1ccccc1Cl,-3.01%,–
CO[C@@]1(NC(=O)Cc2cccs2)C(=O)N2C(C(=O)O)=C(COC(N)=O)CS[C@@H]21,-9.63% [at 35.3 µM],–
COC(C)(OC)OC,-0.184%,–
CCCCOC(=O)C(C)O (stereo not given),-15.7%,–
C/C=C(\C)C(=O)OCCc1ccccc1,1.54%,–
CC12CCC(C1)C(C)(C)C2O (stereo not given),–,2.19 µM (active)
NC(=O)[C@@H]1CSSCCC(=O)N[C@@H](CCCCN=C(N)N)C(=O)NCC(=O)N[C@@H](CC(=O)O)C(=O)N[C@@H](Cc2c[nH]c3ccccc23)C(=O)N2CCC[C@H]2C(=O)N1 ([Mpa][hArg]GDWPC-NH2; disulfide 1-7),2.6% [at 35.3 µM],–
CC1=C(C(=O)O)N2C(=O)[C@@H](NC(=O)[C@H](N)c3ccccc3)[C@H]2SC1,3.09% [at 35.3 µM],–
O=C1CCCCO1,-3.57%,–
N[C@@H](Cc1ccc(O)cc1)C(=O)O,-8.31% [at 6.97 µM],–
COc1cc(/C=C/C(N)=O)cc(OC)c1OC,-17.1% [at 35.3 µM],–
CC(C)CCOC(=O)c1ccccc1,10.6%,–
OC[C@@H](O)C(O)[C@@H](O)CO (stereo not given in full),-0.341%,–
CCCC(CC)c1ccccc1 (stereo not given),8.43%,–
CC(=O)OCC(=O)Nc1cc(C#N)cc(NC(=O)COC(C)=O)c1Cl,-1.8% [at 35.3 µM],–
C/C=C(\C)C(C)=O,-8.63%,–

SMILES,cytotoxicity increase,Potency
CC(=O)O[C@@H]1CC2CCC1(C)C2(C)C (stereo not given in full),1.17%,–
O=C(CCCCC(=O)Nc1c(I)cc(I)c(C(=O)O)c1I)Nc1c(I)cc(I)c(C(=O)O)c1I,-0.841% [at 35.3 µM],–
Cn1c(=O)c2[nH]c(Br)nc2n(C)c1=O,-11% [at 35.3 µM],–
C[C@]12CCC(=O)C=C1CC[C@H]1[C@@H]3CC[C@](O)(C(=O)CO)[C@@]3(C)C[C@H](O)[C@@]12F,-16.5% [at 35.3 µM],–
CC1=C(O)C(=O)C(C)O1 (stereo not given),-13.3%,–
CC(C)=CCC/C(C)=C/COC=O,7.8%,–
CC1(C)[C@H]2CC[C@](C)(C2)[C@H]1O,1.52%,–
CN1CCOC(c2ccccc2)c2ccccc2C1 (stereo not given),14.5% [at 35.3 µM],–
C=Cc1ccc(C(C)(C)C)cc1,22.9%,–
CCC/C=C(\C=O)CC,1.35%,–
COC(=O)c1ccccc1C(=O)O,2.94%,–
O=Cc1cc2ccccc2o1,-0.649%,–
O=C=NCC1CCCC(CN=C=O)C1 (stereo not given),-15.6%,–
CC(C)=CCC[C@@](C)(O)[C@H]1CC=C(C)CC1,1.02% [at 35.3 µM],–
OCC(O)CN1CCN(c2ccccc2)CC1 (stereo not given),-5.41% [at 35.3 µM],–
CCCCCCCCCCCCCCCCCC#N,-11.3%,–
ONc1ccccc1,-11.5%,–
COC(=O)CCCCC(CCSS/C(CCO)=C(\C)N(C=O)Cc1cnc(C)nc1N)SC(C)=O (stereo not given),-19.8% [at 35.3 µM],–
CCCCCC(C)O (stereo not given),-2.51%,–
Cc1cc(C)c(C(=O)O)c(C)c1,1.13%,–
